The sample as a whole holds a higher share of hits than the screen did.
Tgondii IFNg: T. gondii growth inhibition under IFN-gamma; 3.8% of 69,000 active; AID 1259416; Toxoplasma gondii growth in IFN-gamma-treated host cells; hits give low values; activity change, negative = inhibition, % (concentration not given with the values); in the data active = activity change below about -70%, passing the limit was not always enough;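 note: host cells are HeLa cells infected with Toxoplasma gondii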
Active calls of the source: *; ! = not active in a repeat.

How did COc1ccc(C)cc1-c1ccc(C(N)=O)cn1 do in these assays?
Tgondii IFNg: 9

How did CCCN(C)C[C@H]1Oc2cc(/C=C/c3ccccc3)ccc2S(=O)(=O)N([C@H](C)CO)C[C@H]1C do in these assays?
Tgondii IFNg: -92*

How did Cc1ccc(C)n1NC(=O)c1ccccc1O do in these assays?
Tgondii IFNg: -95*

Results for Cc1onc(-c2c(Cl)cccc2Cl)c1-c1nc2cccc(F)c2c(=O)o1 ?
Tgondii IFNg: -35

How did Cc1ccc(C(Cc2ccsc2)NS(=O)(=O)C2CCS(=O)(=O)C2)nc1 (centres undefined) do in these assays?
Tgondii IFNg: 12

How did COc1ccccc1-c1nc(Cc2noc(-c3ccccc3)n2)c(C)o1 do in these assays?
Tgondii IFNg: 116

How did COc1ccc(S(=O)(=O)N2CCC(c3nc(C(=O)N4CCOCC4)c(C)o3)CC2)cc1 do in these assays?
Tgondii IFNg: 90

What do the screens show for `COc1ccc(C(C)NC(=O)c2ccc(Cc3c(C)noc3C)s2)cc1F` (centres undefined)?
Tgondii IFNg: 32

What do the screens show for `Cc1ccc(-c2coc(-c3ccc(NC(=O)COc4ccc(F)cc4)cc3)n2)c(C)c1`?
Tgondii IFNg: -9

What do the screens show for `CCOCC1c2c(cnn2CC2CC2)CCN1C(=O)Cc1ccccc1` (centres undefined)?
Tgondii IFNg: 39

What do the screens show for `Cc1cnn(Cc2nc(-c3ccc(NC(=O)c4ccccc4Cl)cc3)oc2C)c1`?
Tgondii IFNg: -84*

What do the screens show for `COc1ccc(NC(=O)c2nnn(Cc3nc(-c4cccc(OC)c4OC)oc3C)c2C)cc1Cl`?
Tgondii IFNg: 32

Results for CN(Cc1ccnc2ccccc12)CC1CC(=O)N(C2CCCC2)C1 (centres undefined) ?
Tgondii IFNg: -3

What do the screens show for `CCN1c2ccccc2C(=O)NC12CCN(C(=O)Nc1ccc(OC)cc1)CC2`?
Tgondii IFNg: 120

How did Nc1nc(Nc2ccccc2)nc2c1ncn2C1OC(CO)C(O)C1O (centres undefined) do in these assays?
Tgondii IFNg: 17

Results for Cc1ccc(Nc2nc(C(=O)NC3CCCC3)nc3ccccc23)cc1 ?
Tgondii IFNg: -35

What do the screens show for `C=CCN(C(=O)c1ccc2c(c1)no[n+]2[O-])C(C)C`?
Tgondii IFNg: -3

Results for COc1cccc(NC(=O)Nc2ccc3c(c2)C(=O)N(C)C[C@H](OC)[C@H](C)CN[C@@H](C)CO3)c1 ?
Tgondii IFNg: 19

What do the screens show for `CCOC(=O)C1CCC(CNC(=O)N2CCC3(CC2)Nc2ccccc2-n2cccc23)CC1` (centres undefined)?
Tgondii IFNg: 162

Results for Cc1ccc(NC(=O)N2CCN(Cc3nc(-c4ccc(C)cc4)oc3C)CC2)cc1 ?
Tgondii IFNg: 1

How did CC(Cn1cnc2c3cc(F)ccc3n(CC(=O)NC3CCCC3)c2c1=O)c1ccccc1 (centres undefined) do in these assays?
Tgondii IFNg: -102*

Results for O=C(NCC1CCN(c2cc(-c3ccncc3)[nH]n2)CC1)c1cc2ccccc2[nH]1 ?
Tgondii IFNg: -79*

Results for CC(C)CC(NS(=O)(=O)c1ccc2[nH]c(=O)ccc2c1)C(=O)Nc1ccccc1 (centres undefined) ?
Tgondii IFNg: 58

Results for Cc1ncc(-c2ccncc2)c(-c2ccc(CNC(=O)C3CCOC3)cc2)n1 (centres undefined) ?
Tgondii IFNg: -39

Results for Cc1cc(C)n(-c2ccc(C(=O)Nc3nc(-c4cc(C)sc4C)cs3)cc2)n1 ?
Tgondii IFNg: 5

Results for CC1CCCN(C(=O)c2nc(-c3cccc(F)c3)n3c2CCCCC3)C1 (centres undefined) ?
Tgondii IFNg: 3

What do the screens show for `O=C(C[C@@]12COC[C@H]1CN(c1ncccn1)C2)NCc1ccccn1`?
Tgondii IFNg: 0

Results for O=S(=O)(c1ccc(F)c(Cl)c1)N1CCc2nc(-c3ccccc3)sc2C1 ?
Tgondii IFNg: 16

How did Cc1nc2ccccn2c1CN(C)Cc1nc(-c2cccnc2)no1 do in these assays?
Tgondii IFNg: -35

How did N#C[C@@H]1[C@@H](c2ccccc2-c2cccc(F)c2)[C@H](CO)N1C(=O)NC1CCCCC1 do in these assays?
Tgondii IFNg: 11

How did Cc1ccc(CNc2nc(-c3nnc(-c4cccc(C)c4)o3)nc3ccccc23)cc1 do in these assays?
Tgondii IFNg: -68

What do the screens show for `Cn1ccc2c(-c3cc(N)nc(N4CCOCC4)n3)ccnc21`?
Tgondii IFNg: -17

Results for CCOC(=O)c1c(C)nc2ccccc2c1C(=O)O ?
Tgondii IFNg: 9

What do the screens show for `CCCCn1c(=O)c2c(nc3n2CCCN3CCc2ccccc2)n(C)c1=O`?
Tgondii IFNg: -97*

Results for Cc1cccc(NC(=O)CN2C(=O)CCc3cc(S(=O)(=O)N4CCOCC4)ccc32)c1 ?
Tgondii IFNg: 38

What do the screens show for `Brc1ccc(NCn2cnc3ccccc32)cc1`?
Tgondii IFNg: 14

How did CCc1nnc(NC(=O)c2ccc(S(=O)(=O)NCC(C)C)cc2)s1 do in these assays?
Tgondii IFNg: -75*

Results for COCCN1CCC12CCN(C(=O)c1ccn[nH]1)C2 (centres undefined) ?
Tgondii IFNg: 21

Results for NC(Cc1ccccn1)c1ccccc1 (centres undefined) ?
Tgondii IFNg: 19

How did NCCN1CCOC(CC(=O)Nc2cc(Cl)cc(Cl)c2)C1=O (centres undefined) do in these assays?
Tgondii IFNg: 30

What do the screens show for `Cc1noc(C)c1NC(=O)Nc1ccc2c(c1)C(=O)N([C@H](C)CO)C[C@@H](C)[C@@H](CN(C)S(=O)(=O)c1cccs1)OCCCC[C@H](C)O2`?
Tgondii IFNg: -42

What do the screens show for `CCn1c(CC2CCNCC2)nn(CC2Cc3c(C)nc(C)nc3O2)c1=O` (centres undefined)?
Tgondii IFNg: -4

How did Cc1noc(C)c1NC(=O)Nc1ccc2c(c1)C(=O)N([C@H](C)CO)C[C@H](C)[C@H](CN(C)S(=O)(=O)c1cccs1)OCCCC[C@H](C)O2 do in these assays?
Tgondii IFNg: 262

How did O=c1c(O)c(-c2ccccc2)oc2cc(O)cc(O)c12 do in these assays?
Tgondii IFNg: 67

Results for CC1CCN(CCCC(=O)c2ccc(F)cc2)CC1 ?
Tgondii IFNg: 12

What do the screens show for `O=C(Nc1cc(F)cc(F)c1)c1c(O)c2cccnc2n(-c2cccc(F)c2)c1=O`?
Tgondii IFNg: -106*

What do the screens show for `CN(C)CC(=O)N1c2ccccc2CCc2ccc(N)cc21`?
Tgondii IFNg: 20

Results for Cc1cccc(CSc2ccc(-c3sc(-c4ccc(F)cc4)nc3C)nn2)c1 ?
Tgondii IFNg: 3

Results for CN(CCNC(=O)Cn1c(=O)oc2ccc(Cl)cc21)c1ccccc1 ?
Tgondii IFNg: -3

How did CC(C)(C)c1cc(C2=NNC(O)(C(F)(F)F)C2)c2c(c1)C(C)(C)CC2 (centres undefined) do in these assays?
Tgondii IFNg: -100*

What do the screens show for `NC(N)=N/N=C/c1c(Cl)cccc1Cl`?
Tgondii IFNg: -4

Results for O=C(CCc1cc(Cl)no1)N1CCOC(C(F)(F)F)C1 (centres undefined) ?
Tgondii IFNg: -6

How did COCCN(C)C(=O)c1ccc2ccc(N(C)c3ccccc3)n2c1 do in these assays?
Tgondii IFNg: -10

Results for CO[C@@H]1CCN(C(=O)c2cc(C)on2)C[C@@H]1Cc1ccccc1 ?
Tgondii IFNg: -28

Results for COc1cccc(CNc2ncc(-c3ccncc3)c(-c3cccs3)n2)c1 ?
Tgondii IFNg: -52

How did Cc1cc(Cl)ccc1NC(=O)Cn1ncc2c(N3CCN(c4ccccn4)CC3)ncnc21 do in these assays?
Tgondii IFNg: 64

Assay outcomes from PubChem BioAssay.
